Screening results (PubChem BioAssay)
DT40 TDP1 no CPT: qHTS for Inhibitors of human tyrosyl-DNA phosphodiesterase 1 (TDP1): qHTS in cells in absence of CPT. Potency, µM (doses to about 46.2 µM), inactives show at the top dose activity change, negative = growth inhibition, most hits filed as inhibitors. DT40 Tdp1-/- hTDP1 cells, no CPT, ATP luminescence, 48 h. actives 15% (n = 420,000); also: nearly all actives have a fitted effect of over 55% in size
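Chicken DT40 Tdp1-/- cells stably complemented with human TDP1 were seeded at 400 cells/well with DMSO in place of 20 nM camptothecin. After compound pinning, cells grew at least 48 hr at 37 °C; viability read by CellTiter-Glo luminescence.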
Gal4-VP16 FLuc: Gal4-VP16 reporter inhibition counter-screen. AID 2546. Potency, µM (doses to about 53.6 µM), inactives show top-dose activity, negative = inhibition, hits mostly inhibitors. actives 3.5% (n = 310,000). Drosophila S2 Gal4-VP16 UAS-luciferase, luminescence, 20 h;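 also: Gal4-VP16 expression switched on by copper sulfate through the metallothionein promoter; nearly all actives have a fitted effect of over 50% in size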
ELG1 repair inh: inhibitors of ELG1-dependent DNA repair in HEK293T cells | HEK293T ELG1-luciferase reporter, luminescence, 16 h; DNA damage induced by 5-fluorouridine | AID 504467 | actives 2.3% (n = 330,000) | Potency, µM (highest dose often 46.1 µM), for inactives: top-dose activity change, negative = inhibition, hits mostly inhibitors; also: nearly all actives have a fitted effect of over 55% in size
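DMSO vehicle served as the neutral condition. Each well held 2,000 cells given 5-fluorouridine plus compound; after 16 hr at 37 °C/5% CO2, ONE-Glo was added and luciferase measured 30 min later.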
12-LOX inh: blocks human arachidonate 12S-lipoxygenase | purified 12hLO, xylenol orange hydroperoxide absorbance | Potency, µM (doses to about 108 µM), for the others: top-dose activity change, negative = inhibition, usual class: inhibitors | actives 1.1% (n = 580,000)
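Hydroperoxide product was detected by ferrous iron/xylenol orange as the 573 to 405 nm absorbance ratio. Arachidonic acid at 40 uM (final) was turned over for 30 min at room temperature by 150 nM human 12hLO, pH 7.0 Hepes buffer, after 15 min compound preincubation.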
DT40 TDP1 CPT: DT40-hTDP1 cell growth loss with CPT | chicken DT40 Tdp1-/-;hTDP1 cells + 20 nM CPT, ATP luminescence, 48 h | Potency, µM (doses to about 46.2 µM), without a hit: at the highest dose activity change, negative = growth inhibition, most hits filed as inhibitors | actives 12% (n = 420,000) | AID 686979; also: nearly all actives have a fitted effect of over 55% in size
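Chicken DT40 Tdp1-/- cells complemented with human TDP1, 400 cells/well, exposed to compounds plus 20 nM camptothecin for at least 48 h at 37 C; viability read as ATP content by CellTiter-Glo luminescence.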
RORg inh: ROR gamma (mouse) transcription inhibition; Potency, µM (titrated, usually from 53.6 µM), without a hit: at the highest dose activity change, negative = inhibition, hits mostly inhibitors; actives 5.4% (n = 310,000); Drosophila S2 Gal4-RORgamma UAS-luciferase reporter, 20 h; P51450; AID 2551; also: nearly all actives have a fitted effect of over 60% in size
Target sequence (P51450 whole entry, looked up, the tested form may be a part): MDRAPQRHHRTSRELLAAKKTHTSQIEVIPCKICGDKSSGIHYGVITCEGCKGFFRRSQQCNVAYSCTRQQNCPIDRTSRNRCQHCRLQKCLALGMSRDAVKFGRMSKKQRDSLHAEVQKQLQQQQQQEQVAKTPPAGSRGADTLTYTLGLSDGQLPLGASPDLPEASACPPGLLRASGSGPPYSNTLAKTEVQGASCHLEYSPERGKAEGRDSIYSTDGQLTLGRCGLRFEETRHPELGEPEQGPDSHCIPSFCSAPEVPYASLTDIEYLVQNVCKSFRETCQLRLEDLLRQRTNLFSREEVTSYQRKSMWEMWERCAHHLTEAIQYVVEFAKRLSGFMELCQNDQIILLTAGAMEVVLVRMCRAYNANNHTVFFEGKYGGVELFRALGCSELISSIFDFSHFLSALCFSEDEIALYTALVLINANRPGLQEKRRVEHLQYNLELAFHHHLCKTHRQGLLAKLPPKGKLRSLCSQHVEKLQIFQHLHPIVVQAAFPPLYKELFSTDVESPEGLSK
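ROR gamma transcriptional activity was tracked as Gal4-UAS luciferase output in stably transfected Drosophila Schneider cells, with compound added 1 hr before 700 uM copper sulfate induction and a 20 hr ambient-temperature incubation.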
An asterisk follows results filed as active; ? = inconclusive; / = no result shown; ! = not active in a repeat; [ ] = another dose, or the depositor's remark. A selection: hits, their analogues and other compounds. The true share with any hit is near 15%. Calls follow the shape of the dose curve; as a rule, active = well fitted curve in the direction sought with a large enough effect; inconclusive = small, poorly fitted or top-dose-only effect, or another doubt; inactive = no such curve, though single readings can be large; an effect the other way counts as inactive or inconclusive. % is scaled to controls: 0 for no effect and ±100 for the full control effect; potency is read from the fitted curve at half-maximal effect.

SMILES	DT40 TDP1 no CPT	Gal4-VP16 FLuc	ELG1 repair inh	12-LOX inh	DT40 TDP1 CPT	RORg inh
COc1cccc(CC(NC(C)=O)C(=O)NC2CCN(C(=O)c3ccc(Cl)cc3)CC2)c1 (stereo not given)	5.8µM*	-6%	1%	-16%	-22%	-14%
Cc1csc(SCC(=O)c2cc(C)n(Cc3cccs3)c2C)n1	-78%	8.9µM*	?	16%	18µM*	6.3µM*
CC(C)c1noc(CN2CCN(CCOc3ccc(Cl)cc3)CC2)n1	/	/	/	-20%	/	/
CCCCn1c(SCC(=O)NCc2ccco2)nc2c(sc3ccccc32)c1=O	-12%	-11%	-12%	-26%	?	20%
Cc1cc(C(F)(F)F)nn1Cc1ccc(C(=O)NCc2ccco2)o1	13µM*	?	?	4%	16µM*	10µM*
Oc1ccccc1Oc1ncc(Br)c(Cl)n1	5%	-22%	7%	32µM*	-5%	33%
COc1ccccc1N1CCN(C(=O)c2cc3cn(C4CCCC4)cc3s2)CC1	/	/	/	5%	/	/
COc1cc(C(=O)CCN2CCC(c3ccccc3)C2)cc(OC)c1OC (stereo not given)	5.8µM*	?	11%	-15%	4.6µM*	16µM*
COc1cccc(NC(=S)N2CCCC2c2ccc(OC)c(OC)c2)c1 (stereo not given)	29µM*	4%	-27%	4%	-18%	?
CCOc1ccc(S(=O)(=O)N/N=C2/CC(c3ccccc3)Oc3ccccc32)cc1 (stereo not given)	16µM*	9%	0%	?	?	?
Cc1ncsc1CN1CC(N(Cc2ccccc2)C2CCOCC2)C1	/	/	/	61%	/	/
Cc1ccccc1/C=C\c1nc2ccccc2c(=O)n1Cc1ccccc1	?	-5%	29µM*	-12%	?	-2%
Cc1ccccc1COc1ccc(/C=N/NC(=O)c2nnn(-c3nonc3N)c2CN2CCC(C)CC2)cc1	3.3µM*	-4%	5%	7%	10µM*	10%
COc1ccccc1N1CCN(C(=O)CCc2ccc(S(=O)(=O)NC(C)C)cc2)CC1	18µM*	1%	?	4%	?	0%[10 µM]
COc1c2c(cc3c1C(CC(O)Cc1ccccc1)N(C)CC3)OCO2 (stereo not given)	10µM*	3%	0%	9%	?	36%
CC(C)NC(=O)c1ccccc1-c1ncc(-c2ccc(F)cc2)o1	/	/	/	3%	/	/
CCc1ccc(CNC(=O)c2ccc(CN3C(=O)NC4(CCOCC4)C3=O)cc2)cc1	/	/	/	28%	/	/
C(=C\c1ccccc1)/CNC12CC3CC(CC(C3)C1)C2	/	/	/	9%	/	/
O=Cc1c(-c2ccc(Cl)cc2)[nH]c2ccc(Br)cc12	/	/	/	1%	/	/
COc1cc(C(=O)N2CCC(C(=O)Nc3cccc(C(C)=O)c3)CC2)cc(OC)c1OC	?	-1%	-14%	-4%	?	7%
O=C(c1ncccn1)N1CCc2c(n(CCOc3ccccc3)n(-c3ccccc3)c2=O)C1	/	/	/	-14%	/	/
O=c1[nH]c2ccccc2cc1-c1nnn(-c2ccc(F)cc2)n1	?	3%	?	?	?	-22%
Cc1cc(N/N=C/c2ccccc2Br)nc2ccccc12	?	16µM*	?	-18%	?	0.56µM*
O=C(COc1cccc(C(F)(F)F)c1)NCC(c1ccco1)N1CCCC1 (stereo not given)	?	/	10%	-25%	-10%	/
O=C(c1ccccc1)C1OC1c1ccc(F)cc1 (stereo not given)	/	/	/	-4%	/	/
